The full list was thinned out, with hits kept by preference.
ST2 IL33 inh: blocks human ST2 binding to IL-33. Q01638. AlphaLISA ST2-Fc/biotin-IL-33 interaction, 1 h. inhibition, % for hits at 17 µM. hit rate 2.3% among 78,000. AID 1259354; in the data active means inhibition above about 30%
Target sequence (Q01638 whole entry, looked up): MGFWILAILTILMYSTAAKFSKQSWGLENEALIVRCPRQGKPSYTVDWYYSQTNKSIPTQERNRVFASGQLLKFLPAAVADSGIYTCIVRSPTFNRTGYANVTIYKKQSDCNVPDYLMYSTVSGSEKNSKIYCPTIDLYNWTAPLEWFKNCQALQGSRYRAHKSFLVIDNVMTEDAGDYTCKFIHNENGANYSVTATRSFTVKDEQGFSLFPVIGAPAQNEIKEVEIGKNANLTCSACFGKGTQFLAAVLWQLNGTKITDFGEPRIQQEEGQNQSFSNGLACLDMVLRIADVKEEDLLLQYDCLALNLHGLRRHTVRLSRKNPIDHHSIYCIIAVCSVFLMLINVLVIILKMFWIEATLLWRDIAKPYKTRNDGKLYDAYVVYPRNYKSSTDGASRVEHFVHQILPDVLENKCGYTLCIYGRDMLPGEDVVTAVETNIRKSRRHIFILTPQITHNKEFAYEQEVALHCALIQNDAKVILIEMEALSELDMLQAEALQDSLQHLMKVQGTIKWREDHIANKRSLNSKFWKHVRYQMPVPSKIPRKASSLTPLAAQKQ
Active calls of the source: *; i = inactive.

SMILES	ST2 IL33 inh
O=[N+]([O-])c1ccc(-c2nnc(S)n2-c2ccccc2)cc1	i
O=C1NC(=Nc2ccccc2)S/C1=C/c1ccc(O)c(O)c1	35.0%*
COc1cc2c(cc1OC)C(C(=O)NCCCN1CCOCC1)C(c1cccs1)N(C)C2=O (centres undefined)	i
CCCCOC(=O)C1=C(C)Nc2ncnn2C1c1cc(Br)ccc1OC (centres undefined)	i
CCOc1ccc(C2CC(=O)N3CN(c4cccc(Cl)c4)CSC3=C2C#N)cc1 (centres undefined)	i
Cc1ccn2cc(C(=O)N(C)CC3CCN(CCc4ccc(Cl)cc4)CC3)nc2c1	i
Cn1c(=O)c2c(nc(NCCOCCO)n2Cc2ccc(Cl)c(Cl)c2)n(C)c1=O	i
COc1c(Sc2ccc([N+](=O)[O-])cc2)c(C)nn1-c1ccccc1	30.0%*
CCN(C(=O)Cn1cnc2c1c(=O)n(C)c(=O)n2C)c1ccccc1	i
O=C(Nc1ccc(N2CCCC2)cc1)C(Cl)(Cl)Cl	38.0%*
COCCCNc1nc(Cc2ccccc2)nc2sc3c(c12)CCCC3	i
CCOC(=O)Nc1ccc(C(C)CC)cc1 (centres undefined)	i
Cc1cc(C)c(C#N)c(SCC(=O)c2ccc(F)cc2)n1	i
Cc1ccc(NC(=O)c2cc3cc(Br)ccc3oc2=O)cc1C	i
O=C(NCC1CCCO1)c1cc(=O)[nH]c2ccc(S(=O)(=O)N3CCCCCC3)cc12 (centres undefined)	i
Cc1ccc(N2C(=O)C3C4C=CC(C4)C3C2=O)cc1F (centres undefined)	i
CCCCOc1ccc(NC(=O)NC2(c3ccccc3)CC2)cc1	i
O=C1c2ccccc2C(=O)C1c1cccc2c1CCCC2	i
Fc1ccc(Nc2nc(-c3ccc(Cl)cc3)cs2)cc1	i
COc1cccc(-c2nnc(Nc3nc4ccc(OC)cc4s3)o2)c1	i
COc1ccc(C2C3=C(NCCN=C3c3ccc(Cl)cc3)C(=O)N2c2ccccc2)cc1 (centres undefined)	i
COc1cccc(C2C(C(=O)Nc3nc4ccccc4s3)=C(C)NC3=C2C(=O)CC(C)(C)C3)c1 (centres undefined)	i
Nc1nc2ccc(Oc3ccc4nc(N)sc4c3)cc2s1	i
O=[N+]([O-])C([N+](=O)[O-])=S(c1ccccc1)c1ccccc1	i
COc1ccc(S(=O)(=O)Nc2ccc(NC(C)=O)cc2)cc1	i
SMILES	ST2 IL33 inh
Cc1ccc(NCC(=O)c2ccc([N+](=O)[O-])cc2)cc1	36.0%*
COC(=O)c1ccc(C(=O)Nc2nc3c(C)cc(C)cc3s2)cc1	i
Cc1ccc2ccc(C(Nc3ccccn3)c3cccnc3)c(O)c2n1 (centres undefined)	i
CCCCSc1nnc(-c2ccccc2N)c(=O)[nH]1	i
O=C(O)CCC(C(=O)O)N1C(=O)c2ccccc2C1=O (centres undefined)	i
COc1ccc(CC(=O)N2N=C(C)CC2(O)c2cccnc2)cc1 (centres undefined)	i
CC(=O)Oc1ccc2c(=O)c(-c3csc(-c4ccccc4)n3)coc2c1	i
CCN1CCN(Cc2ccc(N(CC)CC)cc2)CC1	58.0%*
Nc1cccc2c1C(=O)N(c1ccc(O)cc1)C2=O	i
CCOc1ccc(NC(=O)c2cccc([N+](=O)[O-])c2)cc1	i
COc1ccc(C(CC(=O)NC(C)(C)C)c2ccccc2)cc1 (centres undefined)	i
O=C(CSc1nc2c(c(=O)n1-c1ccc(F)cc1)SCC2)NCc1ccc(F)cc1	i
COc1cc(-c2ccc(C)s2)cc2c1OCCN(Cc1cnn(C)c1)C2	i
O=C(c1cn(Cc2c(F)cccc2F)nn1)N1CCc2sccc2C1	i
N#C/C(=C\c1cccc(F)c1)c1nc2ccccc2[nH]1	i
COc1ccc(CCNc2oc(COc3cccc(C)c3)nc2C#N)cc1	30.0%*
COc1ccc(NS(=O)(=O)c2ccc(NS(=O)(=O)c3ccc(C)cc3)cc2)cc1	i
COc1ccc2nc3oc(C(=O)N4CCOCC4)cc3cc2c1	i
Cc1ccn(CC(=O)NCC2(N(C)Cc3ccccc3)Cc3ccccc3C2)n1	i
Cc1ccccc1NC1=C(N)C(=O)c2ccccc2C1=O	87.0%*
COc1ccc(C(=O)Nc2cccc(Cl)c2)cc1S(=O)(=O)N1CCOCC1	i
COCc1cc(C)nc(N2CCCCC2)c1C#N	i
COc1ccc(CNC(=O)C2(O)c3ccccc3NC(=O)N2c2cccc(OC)c2)cc1 (centres undefined)	i
C=CCN1C(=O)S/C(=C/c2ccc(N3CCCC3)o2)C1=O	44.0%*
CC(=O)N1CCc2cc(N=Cc3cc([N+](=O)[O-])ccc3O)ccc21	i
SMILES	ST2 IL33 inh
CCCCN(CC)S(=O)(=O)c1ccc2[nH]c(=O)cc(C(=O)O)c2c1	i
O=C(NCc1ccccc1Cl)C1C2C=CC3(CN(Cc4cccs4)C(=O)C13)O2 (centres undefined)	i
CCC1(C)OC(=O)N(CCc2ccc(OC)c(OC)c2)C1(C)O (centres undefined)	i
N#Cc1c(N)n(-c2ccc(C(=O)O)cc2)c2nc3ccccc3nc12	36.0%*
CC(=O)N1N=C(c2ccccc2)CC1c1ccc(Br)cc1 (centres undefined)	i
O=c1c2cnn(-c3ccc(Cl)cc3)c2ncn1Cc1cccc(Cl)c1	i
Oc1cccc(-c2cc(CC3(NCc4ccc(F)cc4)COC3)no2)c1	i
CCC1CCCCN1CCCNC(=O)c1cc2cc3ccc(Cl)cc3nc2o1 (centres undefined)	i
CCCCN(CCCC)S(=O)(=O)c1ccc(C(=O)Nc2nnc(-c3ccc(F)cc3)o2)cc1	i
CCC(=O)N1CCN=C1SCc1cccc(C)c1	i
Cc1nc2ccccc2n1C(=O)c1ccccc1[N+](=O)[O-]	i
Oc1c(Cl)cc(Br)cc1C=Nc1ccc2oc(-c3ccncc3)nc2c1	i
CC1=Nc2c([nH]c3ccccc23)-c2cc(C)ccc2N1	32.0%*
COc1ccc(/C=C2\SC(N3CCOCC3)=NC2=O)c(OC)c1	i
CCC(C)OC(=O)C1=C(C)NC2=C(C(=O)C(C(=O)OC)C(C)C2)C1c1cc(OC)ccc1OC (centres undefined)	i
Cc1ccc(Cl)cc1NC(=O)c1cccc(F)c1	i
COCc1cc(C)nc(SCc2ccccc2Cl)c1C#N	i
Cc1nc2ccccc2c2c1C(=O)N(C(C)Cc1ccccc1)C2=O (centres undefined)	34.0%*
COc1ccc2c(=O)c(-c3ccccc3Cl)c(C(F)(F)F)oc2c1	i
COc1cccc(CC2(CO)CCNCC2)c1	i
